EP2 mod: EP2 receptor (human) modulation; P43116; EP2-expressing cells, cAMP HTRF FRET, PGE2 co-stimulation; induction, % at 25 µM; 260,000 compounds, 0.83% hits; AID 940;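 active = compounds whose cAMP rise, as percent of the full-agonist control response, exceeds 60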;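 also: rat C6 glioma line stably carrying human EP2 under a CMV promoter; the protocol text gives 20 µM as final concentration; 100% = response of wells given 1 µM PGE2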
PGE2 EP2 inh: inhibitors of human EP2 prostaglandin E2 receptor; P43116; C6 glioma cells expressing human EP2, cAMP TR-FRET; cells stimulated with saturating PGE2; inhibition, % at 25 µM; 260,000 compounds, 0.52% hits; AID 1422;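 active = percent inhibition above 40 after rounding to a whole number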;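 also: rat C6 glioma host cells with rolipram phosphodiesterase inhibitor present; the protocol text gives 20 µM as final concentration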
CHT block: inhibitors of human choline transporter CHT; B-score at 10 µM; Q9GZV3; 310,000 compounds, 0.86% hits; CHT-expressing cells, membrane potential dye, choline response; active compounds read low;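 active = B-score over 3 SD under the library average, and starting fluorescence ratio not unusually high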;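 also: choline stimulus applied at its EC90 after an EC20 pre-addition; B-score computed on integrated fluorescence ratio after choline addition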
CHT allo act: allosteric activators of human choline transporter CHT; Q9GZV3; CHT-expressing cells, membrane potential dye, choline EC20; active compounds read high; LV-AA mutant CHT in HEK293 cells; B-score at 10 µM; 310,000 compounds, 0.49% hits;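 active = initial fluorescence not abnormally high and integrated response B-score, plate-corrected, over 3 SD above library mean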
CHT act confirm: human CHT activation, confirmatory screen. shares compounds with CHT allo act. CHT-expressing cells, membrane potential dye fluorescence (FDSS); % of choline EC20–EC90 response window; HEK293 expressing CHT LV-AA mutant; choline added at its EC20. activation, % at 10 µM. 2,500 compounds, 91% hits;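 active = primary screen active, with duplicate mean activation above negative control mean plus 3 SD, cut at about 11% in these data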
HEK293 MP dye: counter-screen for CHT activators: effect in parental HEK293 cells; shares compounds with CHT allo act; membrane potential dye fluorescence (FDSS); measured after EC20 choline addition; ratio readout change at 10 µM, hits read low; 2,500 compounds, 62% hits; AID 623908;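 active = duplicate-averaged ratio beyond 3 SD from buffer wells, up or down, though filed actives are nearly all decreases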
The depositor's hits bear a star; i = inactive; x = no result shown. Sampled rows, rich in hits. Any-hit rate of the full collection: about 2%.

SMILES	EP2 mod	PGE2 EP2 inh	CHT block	CHT allo act	CHT act confirm	HEK293 MP dye
C=CCn1c(SCCN2CCCCC2)nc2c1c(=O)[nH]c(=O)n2C	-4	11	i	10*	64*	-63*
O=C(Cc1ccccc1F)NCCn1nc(-c2ccco2)ccc1=O	1	7	x	x	x	x
O=C(Nc1cccnc1)c1ccc2c(c1)C(=O)N(Cc1cccnc1)C2=O	8	5	i	i	16*	-39*
NC1C2CN(c3nc4c(cc3F)c(=O)c(C(=O)O)cn4-c3ccc(F)cc3F)CC12 (stereo unspecified)	42	9	i	7.9*	60*	-67*
O=c1[nH]c2cc3c(cc2cc1CN(C1CCCCC1)S(=O)(=O)c1ccc2c(c1)OCCO2)OCO3	16	16	x	x	x	x
CCOC(=O)c1c(NC(=O)Cc2ccccc2)sc2c1CCN(C)C2	x	x	i	i	x	x
Cc1ccc(-c2c3c(=O)n(C)c(=O)n(C)c3cn2CCCN2CCOCC2)cc1	4	9	i	8.1*	70*	-68*
Cc1ccc(S(=O)(=O)O/N=C2\CCCc3ccccc32)cc1	17	11	i	i	x	x
COc1ccc(Nc2nc(-c3cccs3)nc3ccccc23)c(OC)c1	37	6	i	8*	9.8*	i
COCCOC(=O)c1[nH]c2c(c1C)C(=O)CC(c1ccccc1)C2 (stereo unspecified)	-1	x	i	i	9	i
CCOc1ccc(-n2c(C)nc3c(cnn3-c3ccc(Cl)cc3)c2=O)cc1	30	20	x	x	x	x
CCOC(=O)Cn1c2ccc(C)cc2c2nc(C)sc21	-3	2	i	i	x	x
Cc1cc(C)c2c(CN3CCN(C)CC3)cc(=O)oc2c1	9	2	i	i	46*	-42*
O=C(COc1ccc(Cl)cc1Cl)Nc1ccc2oc(=O)ccc2c1	-28	12	x	x	x	x
Cc1ccccc1Nc1c(-c2ccc(N3CCOCC3)cc2)nc2ncccn12	-64	10	i	i	25*	-53*
CCC(=O)N(Cc1ccc(OC)cc1)Cc1cc2cc3c(cc2[nH]c1=O)OCO3	-23	19	x	x	x	x
COC(=O)c1ccc(CSc2ccc3nnc(-c4ccccn4)n3n2)o1	-16	13	i	i	35*	-36*
O=C(CSc1nc(-c2cccs2)cc(C(F)(F)F)n1)Nc1ccccc1Br	-146	18	x	x	x	x
CCN1C(=NCc2ccccc2)N[C@@H](c2ccccc2)[C@H](C(=O)OC)[C@H]1C	x	x	i	6.9*	12*	i
O=C(/C=C/c1ccccc1)N1c2ccccc2Sc2ccc(C(F)(F)F)cc21	42	12	i	i	x	x
CN(C1CCCCC1)S(=O)(=O)c1ccc2c(c1)c(=O)c(C(=O)NCCN1CCCC1)cn2C	-8	5	i	i	40*	-37*
CC1=NN(C(C#N)c2ccccc2)C(C)(C)C1 (stereo unspecified)	-14	9	i	i	x	x
O=C(CCCSc1nc(-c2ccco2)cc(C(F)(F)F)n1)NC1CC1	-104	9	x	x	x	x
Cc1cc(OCC(=O)NCCCN2CCOCC2)c2c(C)cc(=O)oc2c1	x	x	i	6.5*	60*	-52*

Screens: PubChem, several laboratories
